# Assay results from PubChem BioAssay (EPA / NIEHS).
# Values joined by “and” are separate entries in the source; they are usually repeats but may differ in a detail not shown here. Equal entries are not always repeated. Records with an inconclusive call do not appear. The source holds several records for some structures; these can differ, active in one and inactive in another. Active and inactive are the calls of the source. How the source made its calls: active means hit-call score of the fitted dose curve at least 0.9, where 1 is the maximum; inconclusive means response in the unintended direction; inactive means score below 0.9.
# Target: human Thyroid Receptor alpha (THRa1), THRA (gene 7067) (UniProt P10827)
# Sequence (P10827 whole entry, looked up): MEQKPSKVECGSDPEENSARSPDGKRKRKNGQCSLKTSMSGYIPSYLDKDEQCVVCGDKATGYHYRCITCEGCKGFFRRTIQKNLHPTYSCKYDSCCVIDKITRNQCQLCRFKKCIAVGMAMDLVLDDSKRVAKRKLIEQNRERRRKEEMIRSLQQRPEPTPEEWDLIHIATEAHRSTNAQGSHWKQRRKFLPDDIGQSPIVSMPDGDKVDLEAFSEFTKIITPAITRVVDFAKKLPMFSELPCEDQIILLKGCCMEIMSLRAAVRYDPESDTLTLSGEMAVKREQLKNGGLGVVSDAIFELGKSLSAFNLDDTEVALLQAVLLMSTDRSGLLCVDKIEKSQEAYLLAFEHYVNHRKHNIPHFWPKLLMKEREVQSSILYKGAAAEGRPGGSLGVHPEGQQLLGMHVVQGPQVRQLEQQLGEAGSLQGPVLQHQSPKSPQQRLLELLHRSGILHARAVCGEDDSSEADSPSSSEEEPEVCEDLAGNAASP
# Assay: ATG_THRa1_TRANS: Attagene TRANS-FACTORIAL HepG2 Assay for human Thyroid Receptor alpha (THRa1) (AID 2283014)
# Description: ATG_TRANS is a cell-based, multiplexed-readout assay that uses HepG2, a human liver cell line, with measurements taken at 24 hours after chemical dosing in a 24-well plate.ATG_THRa1_TRANS is one of 30 assay component(s) measured or calculated from the ATG_TRANS assay. It is designed to make measurements of mRNA induction, a form of inducible reporter, as detected with fluorescence intensity signals by Reverse transcription polymerase chain reaction (RT-PCR) and Capillary electrophoresis technology.Data from the assay component ATG_THRa1_TRANS was analyzed into 1 assay endpoint. This assay endpoint, ATG_THRa1_TRANS, was analyzed in the positive analysis fitting direction relative to DMSO as the negative control and baseline of activity. Using a type of inducible reporter, measures of mRNA for gain-of-signal activity can be used to understand the reporter gene at the transcription factor-level as they relate to the gene THRA. Furthermore, this assay endpoint can be referred to as a primary readout, because this assay has produced multiple assay endpoints where this one serves a reporter gene function. To generalize the intended target to other relatable targets, this assay endpoint is annotated to the nuclear receptor intended target family, where the subfamily is non-steroidal.
# Human liver HepG2 cells are transiently transfected with multiple reporter transcription units (MRTUs) in 6-well plates using FuGene 6 reagent (Roche; 3 ml FuGene/1 mg DNA). The MRTU constructs are regulated by a cis-regulating element (promoter). […] A major difference between the CIS and TRANS system is that in CIS activities of endogenous TFs are measured, whereas the TRANS assay evaluates changes in activities of exogenous, chimeric NR-Gal4 proteins. […] At the end of 24 hour incubation, total RNA was isolated using TriZol reagent (Invitrogen). The isolated RNA is then reverse-transcribed using oligo(dT) primer and Mo-MLV reverse transcriptase (Invitrogen) with DNAse I (Ambion) treatment for 30 min. The one-tenth of the produced cDNA was amplified by PCR using Taq DNA polymerase (Invitrogen) and two reporter sequence-specific primers. The PCR products were fluorescently labeled by primer extension with 6-arboxyfluorescein (6-FAM) 5'-labeled reporter sequence-specific primer (2 min at 95 C, 20 s at 68 C and 10 min at 72 C) and these products were digested with 5U of HpaI (New England Biolabs) for 2h at 37 C. The fragments were purified using Qiaquick PCR columns (Qiagen), analyzed on an ABI 3130xL genetic analyzer (Applied Biosystems) with peak positions identified by using a set of X-rhodamine (ROX)-labeled MapMarker1000 molecular weight standards (BioVentures). The raw capillary electrophoresis data was processed using Attagraph software (Attagene).
Structure (SMILES),outcome,AC50
CCN(CC)CC,inactive,
COc1cc([N+](=O)[O-])ccc1N,inactive,
C=CC(=O)OCCC(F)(F)C(F)(F)C(F)(F)C(F)(F)C(F)(F)C(F)(F)C(F)(F)C(F)(F)F,inactive,
CNNCc1ccc(C(=O)NC(C)C)cc1,inactive,
C=CC(=O)OCCC(F)(F)C(F)(F)C(F)(F)C(F)(F)C(F)(F)C(F)(F)F,inactive,
CCCCC(CC)C(=O)OCCOCCOCCOCCOC(=O)C(CC)CCCC (stereo not given),inactive,
CCC1CO1 (stereo not given),inactive,
O=C1C=CC(=O)N1c1cccc(N2C(=O)C=CC2=O)c1,inactive,
NNc1nc(-c2ccc([N+](=O)[O-])cc2)cs1,,48.5 µM (active)
CCCCCCCCCCCC[N+](C)(C)CCCCCCCCCCCC,inactive,
CCOC(=O)c1nc(C(Cl)(Cl)Cl)n(-c2ccc(Cl)cc2Cl)n1,,2.11 µM (active)
C=COC(=O)C(C)(C)CCCCCC,inactive,
CN(CCO)S(=O)(=O)C(F)(F)C(F)(F)C(F)(F)C(F)(F)C(F)(F)C(F)(F)C(F)(F)C(F)(F)F,inactive,
CCCCCCC(C)(C)C(=O)O,inactive,
FC1(F)C=CC(F)(F)C1(F)F,inactive,
O=S(=O)(O)c1ccc2cc(O)ccc2c1,inactive,
C=CC(=O)OCCN(CC)CC,inactive,
COc1ccccc1NC(=O)c1cc2ccccc2cc1O,,21.7 µM (active)
CC(C)[C@@H]1CC[C@@H](C)C[C@H]1O,inactive,
Cc1cc(C(C)(C)C)c(O)c(C(C)(C)C)c1,inactive,

Structure (SMILES),outcome,AC50
CCc1cccc(CC)c1N(COC)C(=O)CS(=O)(=O)O,inactive,
O=CC(F)(F)C(F)(F)C(F)(F)C(F)F,inactive,
CC1COCc2cc3c(cc21)C(C)(C)C(C)C3(C)C (stereo not given),inactive,
NC(=NCCCCCCN=C(N)/N=C(\N)Nc1ccc(Cl)cc1)/N=C(\N)Nc1ccc(Cl)cc1,inactive,8.56 µM (active) and 6.83 µM (active)
O=C(O)C(F)(F)OC(F)(F)C(F)(F)OC(F)(F)C(F)(F)OC(F)(F)C(F)(F)C(F)(F)C(F)(F)F,inactive,
Cc1ccc(S(=O)(=O)O)cc1,inactive,
COC(O)c1ccccc1 (stereo not given),inactive,
O=C(O)CCC(F)(F)C(F)(F)C(F)(F)C(F)(F)C(F)(F)C(F)(F)F,inactive,
O=C(Nc1cccc([N+](=O)[O-])c1)c1cc2ccccc2cc1O,,17.5 µM (active)
CCCCCCCCCCCC,inactive,
C=Cc1ccc(O)c(OC)c1,inactive,
FC(F)(F)N1C(F)(F)C(F)(F)OC(F)(F)C1(F)F,inactive,
COc1cccc(O)c1,inactive,
CS(=O)(=O)c1ccc([C@@H](CC2CCCC2)C(=O)Nc2cnccn2)cc1Cl,inactive,
NNC(=O)CCCCC(=O)NN,inactive,
CCOC(C)=O,inactive,
Cn1sccc1=O,inactive,
CC(=O)Nc1ccc(O)cc1,inactive,
O=C(c1cc(O)c(O)c(O)c1)c1ccc(O)c(O)c1O,inactive,
